Among the data in ChEMBL document CHEMBL3988442, “University of Dundee, Small-Polar-MMV Screening Library” (2021) are Percent Effect values, retold here.

This assay addresses T1, Aspartate--tRNA(Asp/Asn) ligase (Mycobacterium tuberculosis (strain ATCC 25618 / H37Rv)) (UniProt P9WFW3).
T1 sequence (whole entry): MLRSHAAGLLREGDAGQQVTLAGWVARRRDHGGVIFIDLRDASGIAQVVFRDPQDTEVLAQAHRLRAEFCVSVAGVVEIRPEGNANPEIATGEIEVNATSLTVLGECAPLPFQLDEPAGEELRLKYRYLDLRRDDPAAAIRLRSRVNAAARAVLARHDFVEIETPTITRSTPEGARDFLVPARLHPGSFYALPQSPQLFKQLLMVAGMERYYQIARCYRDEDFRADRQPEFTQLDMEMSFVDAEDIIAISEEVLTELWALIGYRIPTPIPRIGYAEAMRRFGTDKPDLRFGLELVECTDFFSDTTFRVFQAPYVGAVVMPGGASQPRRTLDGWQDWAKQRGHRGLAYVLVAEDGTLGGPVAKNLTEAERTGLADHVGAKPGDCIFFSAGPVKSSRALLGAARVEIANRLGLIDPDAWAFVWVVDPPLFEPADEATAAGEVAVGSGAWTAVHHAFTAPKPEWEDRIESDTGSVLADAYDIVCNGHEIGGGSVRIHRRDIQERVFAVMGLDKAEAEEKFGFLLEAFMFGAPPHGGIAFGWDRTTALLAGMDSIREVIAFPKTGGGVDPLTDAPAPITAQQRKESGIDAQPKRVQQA
Briefly: Assay for Asp RNA synthetase-1 from Mycobacterium tuberculosis. Format: functional. Set-up: scale not given: in the data most compounds retested in dose-response had high values. As to conditions: 30 µM.
`c1ccc(-c2nc(CN3CCc4c(ncn4C4CC4)C3)cs2)cc1`: the Percent Effect was 4.49%.

As to `CCn1ccnc1CN1CCCC(CO)(Cc2cccc(Cl)c2)C1` (stereo not given), the Percent Effect was 10%.

`COc1ccc(CN2CCOC3(CCCN(c4nnc(C)o4)C3)C2)cc1` (stereo not given): the Percent Effect is -5.88%.

On to `c1cncc(OCc2noc3c2CN(Cc2ccoc2)CC3)c1`, for which the Percent Effect worked out at 2.82%.

Consider `CC(C)C1CN(C(=O)c2ccc(N3CCCC3)nc2)CCS1` (stereo not given), for which the Percent Effect came out at 12.9%.

With `O=C(Nc1ncn(CC(=O)N2CCCCCC2)n1)C1CCCO1` (stereo not given), the Percent Effect is -0.233%.

As for `CN1CC(=O)N(c2ccccc2)CC12CCN(Cc1nccs1)C2` (stereo not given), the Percent Effect came out at 4.78%.

For the molecule `CC(C(=O)N1CCN(c2cnccn2)CC1)n1cncn1` (stereo not given), the Percent Effect is 2.72%.

With `COCCN1CCC(CN(CC2CCCO2)C(=O)CCNC(C)=O)CC1` (stereo not given), the Percent Effect is -0.167%.

With `CN(Cc1ccc(Cl)c(Cl)c1)C(=O)CNC(N)=O`, the Percent Effect was 0.719%.

Turning to `COCC1CN(S(C)(=O)=O)Cc2ncn(CC3CC3)c21` (stereo not given), the Percent Effect is -3.82%.

With `CN(C)C(=O)[C@@H]1CCO[C@@H]2CCN(CCc3ccccc3)C[C@@H]21`, the Percent Effect was -3.08%.

Take `CS(=O)(=O)c1ccc(CNCC2CCN(CCO)CC2)cc1`: the Percent Effect was determined as 9.49%.

In the case of `O=C(N1CCCCC1)N1CCN(CC(O)c2ccc(F)cc2)CC1` (stereo not given), the Percent Effect was -2.17%.

Consider `CS(=O)(=O)NC1CCCN(C(=O)NCc2cc[nH]n2)C1` (stereo not given), for which the Percent Effect is -0.0288%.

On to `COCC1c2c(cnn2C)CCN1Cc1ccc(F)cc1` (stereo not given), for which the Percent Effect was 1.28%.

Take `O=C(NCCn1ccc(-c2ccccn2)n1)c1ccncc1`: the Percent Effect is -6.73%.

Turning to `O=C(C1CCC1)N1CCN(Cc2ccsc2)[C@H]2CS(=O)(=O)C[C@H]21`, the Percent Effect was -4.67%.

For the molecule `CN(CC(=O)N1CCCC1Cn1cccn1)c1cnccn1` (stereo not given), the Percent Effect was -1.26%.

In the case of `Cc1nc(COCc2cnc3n2CCN(C2CCC2)C3C)cs1` (stereo not given), the Percent Effect is -4.78%.

On to `O=C(c1ccc(F)cc1)N1CCC2(CCCN2CC2CC2)CC1`, for which the Percent Effect is -2.16%.

On to `Cc1cccc(-c2noc(CN3CCc4nn(C)c(=O)cc4C3)n2)c1`, for which the Percent Effect amounted to 47.9%.

In the case of `CC(C)c1nc(C2CCCN2CC(=O)N2CCc3ccccc32)no1` (stereo not given), the Percent Effect was determined as 1.52%.

`CC(=O)NCC(=O)N1CCn2cc(CN3CCN(C)CC3)nc2C1`: the Percent Effect stood at 1.6%.

For the molecule `CNC(=O)c1cccc(NC(=O)CN2CCN(S(C)(=O)=O)CC2)c1`, the Percent Effect is -5.52%.

Turning to `Cn1cnc(S(=O)(=O)NCCCN2CCOCC2)c1Cl`, the Percent Effect is 3.04%.

In the case of `CC1(C)OCC(CNC(=O)c2cnn(-c3cc(Cl)ccc3Cl)c2N)O1` (stereo not given), the Percent Effect is -2.66%.

For the molecule `O=C(NC(Cc1ccsc1)c1nccs1)C1CCOCC1` (stereo not given), the Percent Effect was 1.44%.

In the case of `CNc1cncc(C2CCCN2Cc2ccccn2)n1` (stereo not given), the Percent Effect is -3.38%.

As to `Cc1nnc2n1CCN(C(C(=O)NC1CC1)c1ccccc1)C2` (stereo not given), the Percent Effect was -4.48%.

As to `COCCc1noc(CN2CCCC2Cn2cc(C)cn2)n1` (stereo not given), the Percent Effect was -2.48%.

Consider `CCc1noc(C(C)N2CCN(Cc3noc(C)n3)CC2)n1` (stereo not given), for which the Percent Effect is -5.46%.

In the case of `Cc1nnc(NC(=O)NCc2cccnc2N(C)C)s1`, the Percent Effect was -2.76%.

Turning to `Cc1ccc(CN(Cc2ccccn2)C2CC(C)(C)NC(C)(C)C2)s1`, the Percent Effect was -5.4%.

Regarding `Cc1cc(C(=O)N2CCCCC2C)ccc1NCCCO` (stereo not given), the Percent Effect was -5.49%.

Take `O=C(CC1CCCC1)NCCn1ccc(-c2ccccn2)n1`: the Percent Effect is -4.3%.

`Cc1nc(C)n(CC2CN(Cc3cccc4c3OCCO4)CCO2)n1` (stereo not given): the Percent Effect is -4.36%.

As for `O=C(COCc1ccccc1)N1CCC(OCc2cccnc2)CC1`, the Percent Effect was -4.62%.

Consider `Cc1ccoc1C(=O)N1CC[C@H]2OCC[C@@]2(COCc2ccncc2)C1`, for which the Percent Effect was 3.13%.

As to `CCCOc1cc(C)ccc1NC(=O)NCCC(=O)N(C)C`, the Percent Effect stood at 2.21%.
